Reference: the supplement of paper PMC6555819

test system: VDR:RXRa (NR concentration 270 nM, RXRa partner concentration 90 nM); assay: PBM binding z-score (relative to random genomic background probes); higher = stronger binding; sequences stand for … in GC…GCGATTGACAGCGTAGAATGAAGG
Protocol: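 Protein-binding microarray (Agilent 4x180K custom design, double-stranded 60-nt probes: 5' GC cap, 34-nt variable region, 24-nt constant primer region; full probe sequence given). Purified or IVT nuclear receptor:RXRα heterodimers (3:1 NR:RXRα, mostly 270:90 nM) or homodimers were incubated for 1 h in PBS with 2% milk and no ligand, then detected with Alexa488 antibodies. Fluorescence from o1-orientation probes (~5 replicates averaged) was converted to z-scores against 500 random hg19 background probes. Variable regions are seed direct-repeat (DR0–DR5) sites, all their single-nucleotide variants and half-site ablations.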

Question: CCTCGGAGGACAACAGGAGGTCTGAGCTGCCAGA was tested. Which PBM binding z-score did it give?
Answer: -0.681

Question: For CCAGACAGGTGAGAAGGTAACTTAGCCTCGATTA, which PBM binding z-score is on record?
Answer: 0.0956

Question: Which PBM binding z-score does the source give for AGAATGAGTTTATACGTAGATCAGGGAAGAAAGT here?
Answer: 1.71

Question: For TCTAGTTAGTCACGGAGGTCACACACGACGGGTA, which PBM binding z-score is on record?
Answer: 4.24

Question: How did the PBM binding z-score turn out when GCTAGTTGGTCAGTAAAAGTTCACACACCGGTCG was run?
Answer: 2.55

Question: With CAAACTAGGTCACAGAGGTCAAAATCCGTGCGTA as the sequence, how does the PBM binding z-score read?
Answer: 7.91

Question: Which PBM binding z-score does the source give for AGAATGAGGTTATACGTAGATCAGGGAAGAAAGT here?
Answer: 1.52

Question: How did the PBM binding z-score turn out when GGAACGAGCGCAAGTTGATAGCAGAGTTTGATGG was run?
Answer: -0.693

Question: Which PBM binding z-score does the source give for TCTAACAGGCCAGAGGGTCACTCAAGAGGTACGG here?
Answer: 1.76

Question: How did the PBM binding z-score turn out when TCTCGGAGCACACGAAAGGTCAGAGCTCGACATC was run?
Answer: 2.26

Question: With ACTAGTTGGTCAGCTGAGGTCTCACACAATTCGG as the sequence, how does the PBM binding z-score read?
Answer: 0.0458

Question: For ACAGACAGGTGCTGAAGGTAACTCAGGCTATCAT, which PBM binding z-score is on record?
Answer: -0.264

Question: Which PBM binding z-score does the source give for ATCTCTAGGTAACCAGGTTCAGTGAATGCCGAAC here?
Answer: 4.05

Question: For AATACAGGGTCATCGTAGGCCACAGTACGCACAG, which PBM binding z-score is on record?
Answer: 5.63

Question: With TAGGCTAGGTCATGGGCCAGTATACCACGCGAAC as the sequence, how does the PBM binding z-score read?
Answer: 1.98

Question: Which PBM binding z-score does the source give for CCTCGGAGGACTGAAGGTCAGAGCTGTCCGCTTT here?
Answer: 0.567

Question: ACTATTAGTTGAGACGAGGGTAACCGATAGGTTG was tested. Which PBM binding z-score did it give?
Answer: 0.26

Question: How did the PBM binding z-score turn out when GGAACGAGGGCATTCGATTTGATAGCATGGCGAT was run?
Answer: 1.73

Question: CCAGACAGGTGAAAGCTAACTCAGTCTGGTACGC was tested. Which PBM binding z-score did it give?
Answer: -0.274

Question: For AGTCAAAGTTCTGGACGAGGTAACGTAAAGCACG, which PBM binding z-score is on record?
Answer: -0.216

Question: GGTACAGGGTCAGCTAGAGGCCAGAGTATGGAAA was tested. Which PBM binding z-score did it give?
Answer: 3.29

Question: CCAGACAGGTGACAAGGTAACTCAGCCTCGATTA was tested. Which PBM binding z-score did it give?
Answer: 0.0377

Question: ATAATGAGGTTATACGTAGATCAGGGAAGAAAGT was tested. Which PBM binding z-score did it give?
Answer: 1.95

Question: Which PBM binding z-score does the source give for TCGAGTAGGTTAGTGGGGGCATTCAGCCAACATA here?
Answer: 5.48

Question: How did the PBM binding z-score turn out when AGAAGGAGGTTAAGATCAGGGAAACAGAATACAT was run?
Answer: 0.978

Question: How did the PBM binding z-score turn out when AGTCAAAGTTCAGGACGAGGTAACGAAAAGCACG was run?
Answer: 2.95

Question: TCATATAGGTATTACAGGTGAAAGTCGGCATCTA was tested. Which PBM binding z-score did it give?
Answer: 1.34

Question: For TCATATAGGAAAACAGGTGAAAGTCCGTAAGTTA, which PBM binding z-score is on record?
Answer: 1

Question: For CCTAGTTGGTCAAGGACACACACGCTATAGGTAC, which PBM binding z-score is on record?
Answer: 0.744

Question: TCACCAAGGTGAGCTGAGGTCGTTGATCCAACTC was tested. Which PBM binding z-score did it give?
Answer: 3.97

Question: With TAGCCTAGGTCAAATCGGGCCAGTATACGCTATA as the sequence, how does the PBM binding z-score read?
Answer: 2.7

Question: With TCGAGTAGGTTACCAATGGGGCATTCAACTTTCT as the sequence, how does the PBM binding z-score read?
Answer: 0.521

Question: With CTCGAAAGGTCGTGCTCAGGTGGGTATACCAAAC as the sequence, how does the PBM binding z-score read?
Answer: 3.24

Question: With ATCTTTAGGTAAAAGTTCAGTGAATCCCGAGGAT as the sequence, how does the PBM binding z-score read?
Answer: 1.43

Question: With CGAACGAGGGCATGACTTGATAGCAAATGCCGAT as the sequence, how does the PBM binding z-score read?
Answer: 0.573

Question: GCAGACAGGTGAAACGCAGGTAAATCAGGGTGGC was tested. Which PBM binding z-score did it give?
Answer: -0.374

Question: CCTACTGGGCCATCAGGTCAATGATATCAACGTT was tested. Which PBM binding z-score did it give?
Answer: 1.4

Question: How did the PBM binding z-score turn out when TGTCAAAGTTCAAAGGTAACGTTAGTATCCACAC was run?
Answer: 4.9

Question: Which PBM binding z-score does the source give for GCCTATAGGTAATACAAGGTGAAAGTCCGATTGT here?
Answer: 0.256

Question: CATACAGGGTCAGCTAGGCCAAAGTAGGGACGGC was tested. Which PBM binding z-score did it give?
Answer: 4.73
